Test results: PubChem BioAssay
Calls of active or inactive are those of the source.

Tests used:
[1] = system: Human papillomavirus type 1a protein E7 (residues 44-93); test: small molecules binding HPV E7 44-93 – biochemical, small-molecule microarray, residues 44-93, 635 nm fluorescence, primary screen (AID 1108); settings: fluorescence 635 nm, higher = more signal;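 further: E7 fragment applied at 1 µg/mL in TBST for 1 h at 4 C; score combines spot fluorescence with its signal to noise ratio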
[2] = hepatitis C replication reporter changes, two-sided – Huh7 cells, luciferase reporter, HCV replication inhibitor project, primary screen (AID 1109); settings: Huh7 HCV replicon luciferase reporter, 48 h; higher = more signal;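 further: huh7 hepatoma cells harbouring a luciferase neomycin HCV replicon reporter; luciferase luminescence as measure of HCV replicon replication; test concentration not given here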
[3] = molecular target: Left-right determination factor 2 (Homo sapiens) (UniProt O00292); test: small molecules binding LEFTY2 protein – biochemical, small-molecule microarray, 635 nm fluorescence scan, primary screen (AID 1110); settings: higher = more signal
Sequence of Left-right determination factor 2 (Homo sapiens) (O00292 whole entry, looked up): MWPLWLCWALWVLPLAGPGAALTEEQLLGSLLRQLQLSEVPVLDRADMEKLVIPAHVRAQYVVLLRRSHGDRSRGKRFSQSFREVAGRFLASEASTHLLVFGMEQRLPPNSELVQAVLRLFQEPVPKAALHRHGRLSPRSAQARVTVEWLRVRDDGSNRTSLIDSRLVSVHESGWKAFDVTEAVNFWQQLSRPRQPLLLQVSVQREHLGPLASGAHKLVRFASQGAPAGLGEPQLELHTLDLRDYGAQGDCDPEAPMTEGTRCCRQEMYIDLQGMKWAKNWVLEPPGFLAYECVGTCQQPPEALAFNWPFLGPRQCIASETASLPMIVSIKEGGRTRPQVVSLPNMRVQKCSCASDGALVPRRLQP

[4] = molecular target: Calmodulin-1 (Homo sapiens) (UniProt P0DP23); test: small molecules binding calmodulin-1 with EGTA – biochemical, small-molecule microarray, Cy5-labelled CALM1, profiling panel (AID 1111); settings: Cy5-CALM1 binding fluorescence, higher = more signal;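 further: labelled calmodulin applied in Tris saline Tween buffer holding calcium plus EGTA and DTT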
[5] = molecular target: Calmodulin-1 (Homo sapiens) (UniProt P0DP23); test: small molecules binding Ca-loaded calmodulin-1 – biochemical, small-molecule microarray, Cy5-labelled CALM1, plus calcium, artefact control for SMM control-protein annotation, profiling panel (AID 1112); settings: Cy5-CALM1 binding fluorescence, higher = more signal;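 further: score merges spot fluorescence with signal to noise from triplicate slides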
[6] = probe aWnt5a binding to arrayed compounds – biochemical, biotinylated probe, 635/667 nm fluorescence, primary screen (AID 1113); settings: small-molecule microarray, higher = more signal;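 further: score merges 667 nm fluorescence intensity with signal-to-noise per printed feature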
[7] = probe aShh binding to arrayed compounds – biochemical, biotinylated probe, 635/667 nm fluorescence, primary screen (AID 1114); settings: small-molecule microarray, higher = more signal;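 further: probe is biotin-labelled aShh protein from a stem cell growth factor screen; measures binding of labelled protein to compounds printed on the slide; score merges feature fluorescence at 667 nm with signal-to-noise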
[8] = probe aNog binding to arrayed compounds – biochemical, biotinylated probe, 635/667 nm fluorescence, primary screen (AID 1115); settings: small-molecule microarray, higher = more signal;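 further: probe is biotinylated aNog protein used at 0.15 µg/mL for 1 h at 4 C; z-score combines 667 nm fluorescence of each spot with its signal to noise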
[9] = molecular target: Torsin-1A-interacting protein 1 (Homo sapiens) (UniProt Q5JTV8); test: compound microarray binding of lysate hLAP1 – cell lysate, small-molecule microarray, COS7 lysate, 635/667 nm fluorescence, primary screen (AID 1116); settings: 635 nm fluorescence, higher = more signal
Sequence of Torsin-1A-interacting protein 1 (Homo sapiens) (Q5JTV8 whole entry, looked up): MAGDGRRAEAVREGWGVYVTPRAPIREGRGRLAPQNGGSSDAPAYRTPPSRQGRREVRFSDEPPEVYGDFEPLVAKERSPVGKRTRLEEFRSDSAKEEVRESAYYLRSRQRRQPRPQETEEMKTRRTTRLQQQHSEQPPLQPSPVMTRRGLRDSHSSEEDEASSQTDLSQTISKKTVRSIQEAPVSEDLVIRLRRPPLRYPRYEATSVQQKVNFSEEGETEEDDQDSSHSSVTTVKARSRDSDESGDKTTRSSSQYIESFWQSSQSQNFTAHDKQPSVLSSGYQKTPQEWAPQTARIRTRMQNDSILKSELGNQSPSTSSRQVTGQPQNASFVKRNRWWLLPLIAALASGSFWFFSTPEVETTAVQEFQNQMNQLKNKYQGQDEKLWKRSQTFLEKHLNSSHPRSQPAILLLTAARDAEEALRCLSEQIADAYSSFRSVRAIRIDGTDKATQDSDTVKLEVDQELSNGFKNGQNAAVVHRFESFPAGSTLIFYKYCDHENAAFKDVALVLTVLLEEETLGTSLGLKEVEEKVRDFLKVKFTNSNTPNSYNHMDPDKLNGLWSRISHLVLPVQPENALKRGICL

[10] = molecular target: Alpha-bungarotoxin (Bungarus multicinctus) (UniProt P60615); test: compounds binding labelled alpha-BTX control protein – biochemical, small-molecule microarray, Alexa647 label, 635/667 nm fluorescence, artefact control for SMM control protein annotation, profiling panel (AID 1117); settings: alpha-BTX-A647 binding fluorescence, higher = more signal
Sequence of Alpha-bungarotoxin (Bungarus multicinctus) (P60615 whole entry, looked up): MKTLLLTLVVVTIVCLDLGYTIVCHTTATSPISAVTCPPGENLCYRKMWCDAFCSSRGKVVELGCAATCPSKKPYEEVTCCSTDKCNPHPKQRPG

Albumin (Bos taurus) = Albumin (Bos taurus) (UniProt P02769); test: compounds binding labelled BSA control protein – biochemical, small-molecule microarray, Alexa647 label, 635/667 nm fluorescence, artefact control for SMM control protein annotation, profiling panel (AID 1118); settings: BSA-A647 binding, fluorescence 635 nm, higher = more signal;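 further: score merges 667 nm emission intensity and signal-to-noise per printed compound spot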
Sequence of Albumin (Bos taurus) (P02769 whole entry, looked up): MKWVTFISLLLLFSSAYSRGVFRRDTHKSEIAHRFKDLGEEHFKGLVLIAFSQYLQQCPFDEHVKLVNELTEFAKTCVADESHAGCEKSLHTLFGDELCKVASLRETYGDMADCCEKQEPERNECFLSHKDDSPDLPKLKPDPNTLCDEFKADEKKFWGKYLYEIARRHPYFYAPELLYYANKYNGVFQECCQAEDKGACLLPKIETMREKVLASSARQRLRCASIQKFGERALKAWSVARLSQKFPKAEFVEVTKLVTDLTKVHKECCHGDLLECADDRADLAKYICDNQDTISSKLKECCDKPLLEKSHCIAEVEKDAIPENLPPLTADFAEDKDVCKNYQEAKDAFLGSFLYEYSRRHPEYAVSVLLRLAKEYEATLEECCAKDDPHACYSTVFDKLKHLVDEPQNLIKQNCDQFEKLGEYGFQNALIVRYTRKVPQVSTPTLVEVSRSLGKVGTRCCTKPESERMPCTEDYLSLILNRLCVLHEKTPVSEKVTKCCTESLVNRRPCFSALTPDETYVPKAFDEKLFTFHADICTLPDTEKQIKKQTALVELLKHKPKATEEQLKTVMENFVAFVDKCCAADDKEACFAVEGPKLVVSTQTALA

[11] = probe aXIP binding to arrayed compounds – biochemical, NeuroSMM set, 635/667 nm fluorescence, primary screen (AID 1119); settings: small-molecule microarray, higher = more signal, called active from +8 up or from −8 down;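 further: probe is the protein aXip251-270 applied at 1 µg/mL to compound-printed slides; binding of probe to printed compounds measured as 667 nm fluorescence plus signal to noise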
[12] = probe aNOTCH3 binding on compound microarray – biochemical, small-molecule microarray, 635/667 nm fluorescence, primary screen (AID 1120); settings: higher = more signal;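 further: probe is a biotin-tagged antibody raised against NOTCH3 rather than NOTCH3 protein; score merges spot fluorescence near 667 nm with spot signal to noise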
[13] = probe aNOTCH2 binding on compound microarray – biochemical, small-molecule microarray, 635/667 nm fluorescence, primary screen (AID 1121); settings: higher = more signal;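 further: score merges feature fluorescence read at 667 nm with its signal to noise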
[14] = molecular target: Carbonic anhydrase 2 (Homo sapiens) (UniProt P00918); test: compounds binding carbonic anhydrase 2 – biochemical, small-molecule microarray, Alexa647-labelled CAII, profiling panel (AID 1122); settings: CAII-A647 binding fluorescence, higher = more signal
[15] = COS7 lysate on small-molecule microarray, probe aHis, 635 nm (AID 1123); settings: COS7 cell lysate, fluorescence, higher = more signal;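 further: z-score combines 667nm fluorescence intensity with signal-to-noise per printed compound spot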
[16] = probe aLAP1 signal on lysate-treated microarray – cell lysate, small-molecule microarray, COS7 lysate, primary screen (AID 1124); settings: probe aLAP1, fluorescence, higher = more signal;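 further: lysate comes from COS7 cells expressing LAP1 and is applied at 0.3 µg/mL; score merges spot fluorescence near 667 nm with signal-to-noise over triplicate slides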
Sam68 (KHDRBS1) = test: compounds binding KHDRBS1 protein – biochemical, small-molecule microarray, 635 nm fluorescence, primary screen (AID 1125); settings: higher = more signal;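 further: score merges 667 nm channel intensity with signal to noise over triplicate slides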
[17] = system: Chordin-like protein 2 (CHRDL2); test: compounds binding chordin-like 2 – biochemical, small-molecule microarray, 635 nm fluorescence, primary screen (AID 1126); settings: fluorescence 635 nm, higher = more signal;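 further: printed compound slides probed with Chrdl2 protein at 4 µg/mL for 1 h at 4 C; score merges 667 nm emission intensity with signal to noise over three replicate slides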
[18] = molecular target: Concanavalin-A (Canavalia ensiformis) (UniProt P02866); test: compounds binding concanavalin A lectin – biochemical, small-molecule microarray, Alexa647 label, 635 nm, artefact control for SMM control protein annotation, primary screen (AID 1127); settings: ConA-A647 binding fluorescence, higher = more signal;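 further: z combines 667 nm emission intensity with signal-to-noise across three replicate slides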
Sequence of Concanavalin-A (Canavalia ensiformis) (P02866 whole entry, looked up): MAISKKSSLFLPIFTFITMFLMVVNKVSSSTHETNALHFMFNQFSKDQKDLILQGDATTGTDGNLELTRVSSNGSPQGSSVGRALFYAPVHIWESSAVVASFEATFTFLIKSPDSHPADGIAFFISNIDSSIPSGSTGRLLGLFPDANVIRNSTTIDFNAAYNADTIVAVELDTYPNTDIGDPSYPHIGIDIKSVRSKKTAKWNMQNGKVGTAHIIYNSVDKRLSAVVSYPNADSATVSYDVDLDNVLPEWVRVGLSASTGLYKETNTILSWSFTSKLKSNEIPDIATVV

Structure (SMILES)	composite z-score [1]	z-score [2]	composite z-score [3]	composite z-score [4]	composite z-score [5]	composite z-score [6]	composite z-score [7]	composite z-score [8]	composite z-score [9]	composite z-score [10]	composite z-score (Albumin (Bos taurus))	composite Z-score [11]	composite z-score [12]	composite z-score [13]	composite z-score [14]	composite z-score [15]	composite z-score [16]	composite z-score (Sam68 (KHDRBS1))	composite z-score [17]	composite z-score [18]
CCOc1cc(C(O)C2C=CC3C(=O)N(C)C(=O)C3N2Nc2ccccc2)ccc1O (stereo not given)	1.24	-0.146	0.0031	0.796	-0.211	-0.0165	-0.155	-0.145	1.92	0.848	1.04	0.765 (inactive)	0.194	0.0931	0.827	1.28	-0.438	1.22	0.0675	0.947
CC1CC/C=C\[C@H]2OC34C=CCN(C(C)C)C(=O)[C@H]3N(CCCCCCO)C(=O)[C@@H]4C2C(=O)O1 (stereo not given in full)	-1.9	-0.729	-0.83	-0.295	0.571	-0.15	-0.117	0.0595	-0.673	-0.706	-0.0272	-0.416 (inactive)	-0.268	-0.145	0.889	-0.63	-0.0532	-1.83	-0.607	-0.594
[N-]=[N+]=Nc1ccccc1C[C@]1(C(N)=O)N=C(c2ccc(OCCCO)cc2)O[C@H]1c1ccccc1N=[N+]=[N-]	1.38	-2.55	-0.0114	1.55	0.873	0.0799	0.162	1.03	0.776	0.702	0.92	-0.199 (inactive)	0.231	-0.0091	0.672	0.0754	0.193	1.31	-0.321	1.12
O=C(CS)NCCCCCNC(=O)[C@@H]1C[C@@H]2C(=O)N3CCC[C@H]3C(=O)N2[C@@H]1c1cccc(OCCO)c1	1.42	-0.367	-0.429	1.39	-1.29	-0.073	-0.16	-0.565	1.76	1.14	-0.105	1.11 (inactive)	-0.284	-0.258	0.747	2.18	0.503	0.246	0.712	0.91
CN(C)CCCNC(=O)[C@@]1(c2ccc([N+](=O)[O-])cc2)CC(=O)N(CC23CC4CC(CC(C4)C2)C3)[C@@H]1c1ccc(CO)cc1I	1.39	-3.54	0.703	0.307	-0.0622	0.0668	0.462	0.192	1.27	1.15	0.685	-0.729 (inactive)	0.095	-0.0877	0.511	2.86	0.457	1.28	0.731	1.14
CC(C)(C)OC(=O)CC[C@]1(C(=O)NCC(O)CO)N=C(c2ccc(OCCCO)cc2)O[C@H]1c1ccccc1 (stereo not given in full)	1.32	-1.74	-1.13	0.451	1.24	-0.0403	-0.0904	0.701	1.93	-0.383	0.902	0.561 (inactive)	-0.0678	-0.0843	0.873	3.11	0.0605	0.723	-0.852	-0.137
[N-]=[N+]=NCc1ccccc1C[C@]1(C(N)=O)N=C(c2ccc(OCCCO)cc2)O[C@H]1c1ccccc1	1.45	-2.07	-1.1	0.637	0.784	0.0003	0.14	0.581	2.27	0.623	0.96	-0.524 (inactive)	0.073	-0.1	0.82	2.67	0.525	0.976	-1.03	0.533
COCCOC(=O)N1C(=O)[C@@]2(c3cc(C#CCC(C(=O)OC)C(=O)OC)ccc31)[C@H](C(=O)N1CCc3cc(OC)c(OC)cc3C1)[C@H]1C(=O)O[C@H](c3ccccc3)[C@H](c3ccccc3)N1[C@@H]2c1ccc(OCCO)cc1	1.39	-0.45	0.608	0.756	-0.551	-0.006	-0.1	-0.103	0.0568	2.16	-0.525	0.654 (inactive)	0.15	-0.0357	0.357	1.2	0.519	1.29	0.837	1.11
CCCNC(=O)[C@@H]1c2ccccc2C(=O)N(C(C)C)[C@H]1c1ccc(CO)cc1	0.123	-0.362	-0.378	-0.193	0.0439	-0.104	0.0062	-0.287	0.625	-0.182	-0.342	0.251 (inactive)	-0.0728	-0.0567	0.322	0.113	0.784	0.437	-0.605	0.208
Cc1cc(C)c(C(O)C2C=CC3C(=O)NC(=O)C3N2Nc2ccc(Cl)cc2Cl)c(C)c1 (stereo not given)	1.4	-0.293	0.105	2.18	0.954	0.0489	0.171	1.92	1.78	1	0.961	0.234 (inactive)	0.396	-0.0125	0.575	2.94	0.772	1.1	-0.48	1.09
[N-]=[N+]=Nc1ccccc1[C@H]1OC(c2ccc(OCCCO)cc2)=N[C@@]1(CCS(=O)(=O)c1ccccc1)C(=O)NCCN1CCOCC1	1.4	0.517	-0.354	0.757	-0.368	0.0246	0.315	1.03	0.936	0.755	0.189	-0.363 (inactive)	0.189	0.069	0.449	1.72	0.503	1.31	0.577	0.923
COc1ccc([Si](C)(C)[C@H]2[C@H](CCO)O[C@@]3(C(=O)N(Cc4cccc(N5C(=O)COc6ccccc65)c4)c4ccccc43)[C@@H]2C)cc1	-0.502	-4.98	0.0828	0.851	0.675	-0.0417	-0.0146	0.26	0.474	0.252	0.336	0.0953 (inactive)	-0.0343	0.0425	0.338	0.317	0.232	0.297	0.0083	0.567
[N-]=[N+]=NCc1ccccc1[C@H]1OC(c2ccc(OCCCO)cc2)=N[C@@]1(CCS(=O)(=O)c1ccccc1)C(=O)NCC(O)CO (stereo not given in full)	1.46	-0.157	-0.342	1.42	0.66	0.143	0.522	1.59	1.96	1.66	0.567	0.652 (inactive)	0.11	0.0697	0.736	3.48	1.04	1.06	-0.0485	0.939
CN(C)CCCNC(=O)[C@@]1(C)c2ccccc2C(=O)N(Cc2ccccc2)[C@H]1c1ccc(CO)cc1	-0.775	-1.94	-0.157	-1.06	-1.12	0.0026	-0.138	-0.33	-0.281	-0.358	-1.05	-0.194 (inactive)	-0.264	-0.236	0.704	-0.358	-0.39	-0.0419	-0.19	-0.371
O=C(NCC(F)(F)F)[C@@H]1c2ccccc2C(=O)N(Cc2ccc(OC(F)(F)F)cc2)[C@H]1c1ccc(CO)cc1	1.4	-0.971	0.174	-0.112	0.0084	-0.0704	0.0839	-0.224	0.148	0.173	0.0667	-0.348 (inactive)	-0.0647	-0.14	0.65	0.96	0.203	0.761	-0.374	0.711
O=C1O[C@H](c2ccccc2)[C@H](c2ccccc2)N2[C@H]1[C@@H](C(=O)N1CCN(c3ncccn3)CC1)[C@]1(C(=O)Nc3ccc(C#CC4(O)CCCCCC4)cc31)[C@H]2c1ccc(OCCO)cc1	1.44	-1.58	1.51	2.26	1.24	0.793	0.543	2.34	3.93	2.81	0.0591	6.42 (inactive)	1.39	0.606	0.62	3.46	1.61	1.29	1.41	1.1
COCCOC(=O)N1C(=O)[C@@]2(c3cc(C#CC4=CCCCC4)ccc31)[C@H](c1ccccc1OCCO)N1[C@H](c3ccccc3)[C@H](c3ccccc3)OC(=O)[C@H]1[C@@H]2C(=O)N1CCCCCCC1	1.38	-2.94	0.225	-0.529	0.258	-0.0327	-0.493	-0.345	1.08	0.973	-0.0107	0.181 (inactive)	-0.582	-0.26	0.592	2.23	0.22	1.34	0.323	0.592
C=CCOC(=O)[C@H]1[C@@H]2C(=O)O[C@@H](c3ccccc3)[C@@H](c3ccccc3)N2[C@@H](c2ccc(OCCOC(=O)[C@H]3C[C@H]4C(=O)N[C@@H](CC(C)C)C(=O)N4[C@H]3c3cccc(OCCO)c3)cc2)[C@]12C(=O)Nc1ccc(I)cc12	1.31	-1.51	1.08	0.621	0.0537	-0.168	-0.0769	-0.141	-0.302	0.473	-0.172	0.628 (inactive)	0.233	-0.107	0.518	1.15	0.239	1.32	1.29	1.11
O=c1n(-c2ccccc2)c(=O)n2n1CC(COc1ccccc1)=C([C@H](O)CCc1ccccc1)[C@@H]2CO	0.676	-2.17	0.892	-0.833	-0.556	-0.0269	-0.338	-0.588	0.0355	0.5	-0.341	0.11 (inactive)	-0.187	-0.0895	-0.241	0.277	-0.408	-0.0362	0.315	-0.352
NCCCCCCNC(=O)[C@@H]1C[C@@H]2C(=O)N[C@@H](CCCCN)C(=O)N2[C@@H]1c1cccc(OCCO)c1	1.32	-0.661	1.1	1.02	1.2	0.188	1.05	2.03	0.882	0.933	-0.907	2.87 (inactive)	0.645	0.163	0.584	-0.191	0.767	1.2	1.05	0.718
